Experimental data from ChEMBL document CHEMBL3988442, “University of Dundee, Small-Polar-MMV Screening Library” (2021).
About 13,000 (27%) of roughly 48,000 compounds showed an effect of 50% or more. This is one part of the list.

Tested on: Wolbachia pipientis
Test: Anti-Wolbachia Cell-Based Screen
Assay type: functional
Design: scale not given: in the data most compounds retested in dose-response had high values
Settings: 5 µM

SMILES | Percent Effect
CC(NC(=O)CSCC#N)c1ccccc1 (configuration not stated) | 5.295%
O=C(c1cc[nH]n1)N1CC[C@@H]2CN(Cc3cccnc3)S(=O)(=O)[C@@H]2CC1 | -2.568%
CC(C)c1nc(CN2CCCC(O)C2)cs1 (configuration not stated) | 12.3%
Cc1ccsc1C(=O)N1CC(C(=O)NC(C)C)C2(CCOCC2)C1 (configuration not stated) | 2.071%
CCNC(=O)NC[C@@H]1C=C(C)[C@H](CC(=O)NCCN(C)C)C[C@H]1C(C)C | -8.573%
CC(C)(C#N)C(=O)Nc1nccn1Cc1ccc(Br)cc1 | -2.576%
O=C(O)C(F)(F)F.O=C(O)C(F)(F)F.O=C(O)C(F)(F)F.c1cc(CN2C[C@@H]3OCCN(CCN4CCCC4)[C@@H]3C2)co1 | -5.454%
CC(C)C(O)C(=O)N1CCC2(CC1)c1nc[nH]c1CCN2S(C)(=O)=O (configuration not stated) | -6.881%
CC(=O)Nc1cccc2c1ccn2CC(=O)Nc1ncc[nH]1 | 101.7%
O=C(Cc1cccnc1)N1CCC2(CC1)CCN(C1CCOCC1)C2.O=C(O)C(F)(F)F.O=C(O)C(F)(F)F | -0.7381%
c1cnn(C2CN(Cc3nc(-c4ccsc4)no3)C2)c1 | -8.892%
Cc1ccc(C(=O)Nc2cc(F)ccc2OCC2CCCO2)cn1 (configuration not stated) | -10.64%
CC(C)c1nc(CNc2nccc(CCC(F)(F)F)n2)cs1 | -5.11%
CCc1nsc(N2CCc3sccc3C2)n1 | 12.97%
Cc1n[nH]c(C)c1CCNC(=O)C1CCCN(Cc2ccco2)C1 (configuration not stated) | -10.07%
CCOc1cccc2c1OCC(C(=O)NS(=O)(=O)Cc1ccccc1)=C2 | -3.971%
N#Cc1ccc(CNc2ncc(C#N)cc2Cl)cc1 | 12.93%
Cn1cnc2c(N3CCCC3)nc(C3CCN(CC4CC4)CC3)cc21.O=C(O)C(F)(F)F.O=C(O)C(F)(F)F | -3.967%
Cc1cc(NC(=O)CN2CCc3nn(C)c(=O)cc3C2)on1 | -13.84%
O=C(NCCn1ccnc1)C1COCC(=O)N1Cc1ccccc1 (configuration not stated) | -11.36%
COc1ccc(N2CCC(NC(=O)c3sccc3C)CC2)cc1 | 79.74%
CCCn1cc(-c2ccnc(NC3CCc4ccccc4C3)n2)c(C)n1 (configuration not stated) | 0.5444%
CS(=O)(=O)c1ccc(CNC[C@H]2COCc3nc4ccccc4n32)cc1 | -0.06058%
Cl.Cl.O=C([C@H]1CCCN1)N1CC2(CCNCC2)c2cc(Cl)ccc21 | 99.27%
CN(C)CC(=O)NC1CC(C)(C)Cc2nc(C(C)(C)C)ncc21 (configuration not stated) | 106.4%
Cc1cnn(CC2CCCN2CC(=O)Nc2cc(C(C)C)no2)c1 (configuration not stated) | 129.6%

SMILES | Percent Effect
CC(c1ccccn1)N(C)Cc1ccc(CCC(C)(C)O)cc1 (configuration not stated) | 6.636%
Cc1c(C2CCCN(C(=O)c3ccncc3)C2)n2c(nc1=O)CCC2.Cl (configuration not stated) | 99.59%
COCCN1CCCC(O)(CN2CCN(c3ccncc3C)CC2)C1=O (configuration not stated) | -3.963%
Cc1nnc(CSc2n[nH]c(-c3ccccn3)n2)o1 | 3.251%
CC(C)Oc1cc(N2CCN(Cc3ccsc3)C(CCO)C2)nc(N)n1 (configuration not stated) | -3.773%
CCOCC(=O)Nc1cc(C)cnc1OC | -15.44%
O=C(c1cc(-n2cccn2)ccc1Cl)N1CCCC(N2CCCC2)C1 (configuration not stated) | 114.1%
O=C(O)c1cc(-c2cccnc2)cc(S(=O)(=O)NCc2ccccn2)c1 | -2.76%
Cc1ccc(S(=O)(=O)N2CCN(CCCO)CC2)s1 | 107%
Cc1ccc2c(c1)CN(C(=O)c1ccncc1)C(CN(C)C)CO2.Cl (configuration not stated) | 112.6%
N#Cc1nccnc1NC1CCN(c2ccccc2OC(F)F)C1 (configuration not stated) | 9.423%
O=C(c1ccccn1)N1CCc2ncnc(-c3ccncc3)c2CC1 | 88.26%
NC(=O)C1CN(Cc2c(O)ccc3oc4c(c23)CCCC4)CCO1 (configuration not stated) | -16.77%
CC(C)CN1CCN(C)C2(CCN(c3nccs3)CC2)C1=O.O=C(O)C(F)(F)F | -15.41%
O=C(CCC1CCN(C(=O)c2cnco2)CC1)NCc1cccc(Cl)c1 | 11.71%
CN1CCC2(CC1)CN(C(=O)c1onc3ccccc13)CCCN2C | 72.92%
Cc1ccc(CCNC(=O)N2CCC(Cc3cnn(C)c3)C2)cn1 (configuration not stated) | 129.7%
Cc1ccc(C(=O)NCC(O)c2ccc(F)c(F)c2)c(=O)[nH]1 (configuration not stated) | -52.3%
CNS(=O)(=O)Cc1ccc(CNC(=O)c2ccc(C)[nH]c2=O)cc1 | 6.775%
COc1cccc(-c2nc(C)c(C(=O)NC(CO)CCSC)s2)c1 (configuration not stated) | -11.86%
Cc1ccc(CN2CC[C@@H]3[C@@H](CO[C@H]3CN(C)C)C2)o1.O=C(O)C(F)(F)F.O=C(O)C(F)(F)F | -16.8%
C[C@@H]1CN(C(=O)CCN2CCOCC2)CC[C@]1(C)O | -11.44%
CN1CCN(c2ccc(NCc3ccc(OC(F)(F)F)cc3)cn2)CC1 | -13.31%
CCc1nc(C)sc1C(=O)N1CCN(c2ncccc2C)CC1 | 34.17%
Cc1noc(COCC(=O)Nc2ncccc2Br)n1 | -14.88%
Cc1nn(C)c(N(C)C)c1CNCc1nnc2n1CCCCC2.Cl | 5.74%

SMILES | Percent Effect
NC(=O)NC(CC(=O)NCCc1cccc(F)c1)c1cccs1 (configuration not stated) | 2.392%
OCC1CCCN1c1cc(N2CCC(OC3CCCC3)CC2)ncn1 (configuration not stated) | 10.66%
COc1cc(C(=O)NC(C)C)nc2c(C)cc(F)cc12 | 104.7%
CCc1[nH]n(C)c(=N)c1-c1ccc2c(c1)OCO2 | -3.293%
CCN(CC)c1nc(O)cc(C(C)n2ncc3ccccc3c2=O)n1 (configuration not stated) | 150.9%
CCc1nccn1CCCNC(=O)c1cnn(-c2ccccc2OC)c1 | 86.43%
COc1cccc2c1ccn2CC(=O)N[C@@H](CCSC)C(=O)O | 11.73%
N#Cc1cc(C(F)(F)F)ccc1NCC1CCS(=O)(=O)CC1 | -17.13%
CCCc1cc(C(=O)N(C)Cc2cnn(-c3cccc(OC)c3)c2)[nH]n1 | 1.853%
NC(=O)C1CCN(C(=O)c2cc(S(=O)(=O)N3CCCC3)cs2)CC1 | 4.91%
Cn1ccnc1CN1CCCN(C(=O)c2ccc3c(c2)COC3)CC1 | -4.984%
Cc1ccnc(OC[C@@]23CCO[C@@H]2CCN(S(C)(=O)=O)C3)n1 | 3.207%
Cc1ccc(CNS(=O)(=O)CCCC#N)cc1F | 111.5%
COc1ccc(C(=O)Nc2ccccc2-c2ccc(=O)n(C)n2)nn1 | -4.369%
C1CN(CC2CCOCC2)Cc2c(CN3CCOCC3)nnn2C1 | 2.088%
c1ccc(-c2nc(CN3CCOC(Cn4cccn4)C3)co2)cc1 (configuration not stated) | 93.62%
CC(=O)N1CCO[C@@H]2CN(C(=O)c3ccc4ccccc4c3)CC[C@@H]2C1 | 3.224%
COc1cccc2c1OCC(CNc1cc(N)nc(SC)n1)C2 (configuration not stated) | 103.8%
CCOc1ncccc1CNC(=O)Nc1ccc(OC)c(OC)c1 | 124%
CCc1nnc2n1CCN(C(=O)c1cnn(C)c1C1CC1)C2 | 0.7265%
CC(NC(=O)N1CCc2sccc2C1)c1nncn1C (configuration not stated) | 8.221%
CCn1cnnc1CNC(=O)N1CCN(c2ccccc2Cl)CC1 | 101.2%
O=C(c1ccc2c(c1)[nH]c(=O)n2C1CCCC1)N1CCC1 | -5.446%
Cn1cnc(S(=O)(=O)NCCN2CCCCCC2)c1Cl | 104.3%
O=C(NCc1ccccc1CN1CCC(O)CC1)Nc1cccnc1 | -0.5671%
Cn1c(N)nnc1SC1CCCN(c2ccccc2)C1=O (configuration not stated) | -9.447%

SMILES | Percent Effect
O=C(NCC(F)(F)F)C1CCCN(Cc2ccno2)C1 (configuration not stated) | -13.93%
CCc1ccc2nc(C)cc(C(=O)N[C@@H]3C[C@@H](CO)N(C)C3)c2c1 | 90.46%
CC(=O)N1CCCC(c2ccnc(Nc3cnccn3)n2)C1 (configuration not stated) | 113.3%
CS(=O)(=O)N1CCCC(c2nc(-c3ccccc3)c[nH]2)C1 (configuration not stated) | -2.942%
CCCOCC(=O)N1CCc2nc(NC)nc(C(=O)N3CCCC3)c2C1 | 106.3%
O=C(NCC1(O)COCCN(Cc2cccc(O)c2)C1)c1cscn1 (configuration not stated) | 117.5%
Cc1nn(C)c(C)c1-c1ccnc(N2CCCN(CC(C)C)CC2)n1 | 93.07%
COCCOCC(=O)N1C[C@H]2CC[C@@H]1CN(C1Cc3ccccc3C1)C2 | 11.56%
Cc1n[nH]c(C)c1CNCC(O)c1ccc(F)c(F)c1 (configuration not stated) | -7.93%
COc1cccc(OCCNC(=O)CN2CCN(C)CC2C)c1 (configuration not stated) | 0.3417%
CN(CC(=O)NCCc1ccccn1)C(=O)c1cccs1 | 94.6%
CN(C)C(=O)N1CCN(CCCOc2ccccc2)[C@H]2CS(=O)(=O)C[C@H]21 | -34.84%
Cc1csc(N2CCN(CCc3ccccn3)CC2C)n1 (configuration not stated) | 3.431%
Cn1cnc2c1C(COCc1cccnc1)N(Cc1ccccn1)CC2 (configuration not stated) | -4.63%
O=C(CCc1ccccc1)NCC1CCN(Cc2ccsc2)CC1 | 3.98%
O=C(O)C(=O)O.c1cnc(-c2noc(C3CN(Cc4ccc5c(c4)CCO5)C3)n2)cn1 | 6.909%
COc1ccc(CN2CCOC(CCc3ccnc(N)c3)C2)cc1 (configuration not stated) | 124.3%
Cn1c(=O)oc2ccc(NC(=O)N3CCc4ccccc4C3)cc21 | 3.021%
CC(C)c1nnc(NCc2cc3n(n2)CCNC3)s1 | 7.297%
COCCN1C(=O)CO[C@H]2CN(Cc3ccccc3OC)C[C@H]21 | -3.474%
Cc1cc(NCC(=O)N(C)C)c(C(N)=O)cc1F | 4.75%
CCC(CC)NC(=O)NCc1ccnc(-n2ccnc2C)c1 | -7.702%
CNC(=O)NC(=O)CCN1CCN(c2ccc(C(=O)OC)cc2)CC1C (configuration not stated) | 121.7%
O=C(C1=CCCC1)N1C[C@H]2CCC[C@@]2(COCc2ccncc2)C1.O=C(O)C(F)(F)F | 12.49%
